Assay results published in PubChem BioAssay (Tox21).
Results filed as inconclusive are left out. Calls of active or inactive are those of the source. The call rests on the fitted dose curve; in most records, active means well fitted inhibition curve with a large enough effect in the repeat runs; inconclusive means weak or mixed curves; inactive means no such curve, though single readings can be large or run the other way.

biological target: Cytochrome P450 2D6 (Homo sapiens) (UniProt P10635); experiment: Cytochrome P450 Family 2 Subfamily D Member 6 (CYP2D6) small molecule antagonists: luciferase reporter qHTS assay (AID 1671196); details: P450-Glo CYP2D6 enzyme assay, luciferin luminescence, 1 h; series mostly up to 115 µM; further: nearly all actives have a fitted effect of over 50% in size
Sequence (P10635 whole entry, looked up): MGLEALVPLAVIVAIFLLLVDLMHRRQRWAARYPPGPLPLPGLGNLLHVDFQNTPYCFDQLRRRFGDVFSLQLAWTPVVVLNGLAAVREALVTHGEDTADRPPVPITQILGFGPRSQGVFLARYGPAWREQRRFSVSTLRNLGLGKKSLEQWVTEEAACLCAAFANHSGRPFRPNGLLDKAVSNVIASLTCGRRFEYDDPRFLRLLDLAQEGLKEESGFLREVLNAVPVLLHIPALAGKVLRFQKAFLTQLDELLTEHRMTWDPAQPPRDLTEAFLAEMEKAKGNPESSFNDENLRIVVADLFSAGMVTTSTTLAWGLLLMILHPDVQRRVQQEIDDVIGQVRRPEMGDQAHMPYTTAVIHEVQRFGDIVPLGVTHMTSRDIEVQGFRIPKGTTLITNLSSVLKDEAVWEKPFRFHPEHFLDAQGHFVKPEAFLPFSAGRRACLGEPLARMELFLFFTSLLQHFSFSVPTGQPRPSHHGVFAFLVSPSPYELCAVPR
In short: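 Luminogenic proluciferin substrate, CYP2D6 enzyme; 10 min RT preincubation with compound, NADPH regeneration system added, 1 h RT. Stop/detection reagent, 20 min RT, luminescence read (RLU). Signal proportional to CYP activity.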
Potency means the concentration at half of the fitted maximal effect.

With `CCOP(=S)(OCC)Oc1cc(C)nc(N(CC)CC)n1` as the compound, how does the Potency read?
Its Potency is 50.2 µM (active).

How did the Potency turn out when `Cc1ccc([N+](=O)[O-])[c]2c1[O][Hg]2` was run?
The Potency was 0.871 µM (active).

With `CC(=O)[O][Sn]([c]1ccccc1)([c]1ccccc1)[c]1ccccc1` as the compound, how does the Potency read?
The Potency was 0.2 µM (active).

How did the Potency turn out when `C=C(C)C(=O)[O][Sn]([CH2]CCC)([CH2]CCC)[CH2]CCC` was run?
The Potency was 2.24 µM (active).

Which Potency does the source give for `CNC(=O)/C=C(\C)OP(=O)(OC)OC` here?
The Potency was “inactive”.

How did the Potency turn out when `N#Cc1ccc(N(CC(N)=O)CC(F)(F)F)cc1C(F)(F)F` was run?
Its Potency is 31.7 µM (active).

For `C=CC(=O)[O][Sn]([CH2]CCC)([CH2]CCC)[CH2]CCC`, which Potency is on record?
The Potency was 1.26 µM (active).

How did the Potency turn out when `NC(=O)C(Cl)Cl` was run?
The Potency was “inactive”.

For `Cc1cccc(Cc2cnc[nH]2)c1C`, which Potency is on record?
The Potency was 2.45 µM (active).

How did the Potency turn out when `N#CSCc1ccccc1` was run?
Its Potency is 45 µM (active).

`CCOP(=O)(OCC)Oc1cc(C)nc(C(C)C)n1` was tested. Which Potency did it give?
Its Potency is “inactive”.

How did the Potency turn out when `N#CCCl` was run?
Its Potency is 29.5 µM (active).

Which Potency does the source give for `C=CC(=C)C` here?
The Potency was “inactive”.

For `CCn1cc[n+](C)c1` (tested in a mixture with another compound), which Potency is on record?
Its Potency is “inactive”.

Which Potency does the source give for `CC(=O)[O][Pb]([c]1ccccc1)([c]1ccccc1)[c]1ccccc1` here?
The Potency was 22.4 µM (active).

`CCCCc1ccccc1` was tested. Which Potency did it give?
Its Potency is “inactive”.

For `O=C(Nc1ccc(F)cc1F)c1cccnc1Oc1cccc(C(F)(F)F)c1`, which Potency is on record?
Its Potency is “inactive”.

Which Potency does the source give for `ClC1(Cl)C2(Cl)C3(Cl)C4(Cl)C(Cl)(Cl)C5(Cl)C3(Cl)C1(Cl)C5(Cl)C24Cl` (stereo unspecified) here?
Its Potency is “inactive”.

For `Cc1nn(-c2cc(NS(C)(=O)=O)c(Cl)cc2Cl)c(=O)n1C(F)F`, which Potency is on record?
The Potency was “inactive”.

With `CCC[CH2][Sn]([CH2]CCC)([CH2]CCC)[CH2]CCC` as the compound, how does the Potency read?
The Potency was 20 µM (active).

Which Potency does the source give for `O=S1(=O)OCC2C(CO1)C1(Cl)C(Cl)=C(Cl)C2(Cl)C1(Cl)Cl` (stereo unspecified) here?
The Potency was “inactive”.

How did the Potency turn out when `C[C@]12C/C(=C/O)C(=O)C[C@@H]1CC[C@@H]1[C@@H]2CC[C@@]2(C)[C@H]1CC[C@]2(C)O` was run?
The Potency was “inactive”.

For `[Cl][Hg][c]1ccccc1`, which Potency is on record?
The Potency was 0.796 µM (active).

For `CCCCCON=O`, which Potency is on record?
Its Potency is “inactive”.

With `ClC(Cl)C(Cl)(Cl)Cl` as the compound, how does the Potency read?
The Potency was “inactive”.

`COC(=O)/C=C(\C)OP(=O)(OC)OC` was tested. Which Potency did it give?
The Potency was 31.7 µM (active).

`CC1(C)[C@H](/C=C2\CCSC2=O)[C@@H]1C(=O)OCc1coc(Cc2ccccc2)c1` was tested. Which Potency did it give?
The Potency was 39.9 µM (active).

Which Potency does the source give for `CCCCN(CCCC)C(=S)S` here?
Its Potency is 1.59 µM (active).

biological target: Cytochrome P450 2C19 (Homo sapiens) (UniProt P33261); experiment: Cytochrome P450 Family 2 Subfamily C Member 19 (CYP2C19) small molecule antagonists: luciferase reporter qHTS assay (AID 1671197); details: P450-Glo CYP2C19 enzyme, luciferin luminescence, 1 h; series mostly up to 115 µM; further: nearly all actives have a fitted effect of over 65% in size
Sequence (P33261 whole entry, looked up): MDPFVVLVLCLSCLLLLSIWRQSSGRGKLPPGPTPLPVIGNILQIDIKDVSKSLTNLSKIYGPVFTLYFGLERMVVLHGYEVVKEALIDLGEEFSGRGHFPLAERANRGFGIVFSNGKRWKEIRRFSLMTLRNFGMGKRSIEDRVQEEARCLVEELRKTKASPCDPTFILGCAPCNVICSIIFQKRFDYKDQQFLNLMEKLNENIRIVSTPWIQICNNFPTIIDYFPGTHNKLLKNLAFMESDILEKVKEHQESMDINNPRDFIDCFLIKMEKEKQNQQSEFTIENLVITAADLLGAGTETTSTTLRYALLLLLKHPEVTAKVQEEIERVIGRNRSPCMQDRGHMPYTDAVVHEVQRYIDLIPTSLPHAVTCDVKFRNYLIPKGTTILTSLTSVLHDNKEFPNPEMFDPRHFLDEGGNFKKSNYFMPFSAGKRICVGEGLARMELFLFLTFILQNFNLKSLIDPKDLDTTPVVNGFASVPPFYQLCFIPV
In short: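 Relative luminescence units recorded 20 min after the detection reagent stopped a 1 h, 37C CYP2C19 reaction on proluciferin substrate, which was started by NADPH regeneration following 10 min room-temperature compound preincubation; ketoconazole positive control.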

`CCOP(=S)(OCC)Oc1cc(C)nc(N(CC)CC)n1` was tested. Which Potency did it give?
Its Potency is 0.399 µM (active).

For `Cc1ccc([N+](=O)[O-])[c]2c1[O][Hg]2`, which Potency is on record?
The Potency was 2.19 µM (active).

With `CC(=O)[O][Sn]([c]1ccccc1)([c]1ccccc1)[c]1ccccc1` as the compound, how does the Potency read?
Its Potency is 5.03 µM (active).

For `C=C(C)C(=O)[O][Sn]([CH2]CCC)([CH2]CCC)[CH2]CCC`, which Potency is on record?
The Potency was 0.71 µM (active).

Which Potency does the source give for `CNC(=O)/C=C(\C)OP(=O)(OC)OC` here?
The Potency was “inactive”.

For `CC(C)C(Nc1ccc(C(F)(F)F)cc1Cl)C(=O)OC(C#N)c1cccc(Oc2ccccc2)c1` (stereo unspecified), which Potency is on record?
The Potency was 9.01 µM (active).

For `N#Cc1ccc(N(CC(N)=O)CC(F)(F)F)cc1C(F)(F)F`, which Potency is on record?
The Potency was 79.6 µM (active).

`O=C(O)CCCCCCNC1c2ccccc2CCc2ccccc21` was tested. Which Potency did it give?
The Potency was “inactive”.

`C=CC(=O)[O][Sn]([CH2]CCC)([CH2]CCC)[CH2]CCC` was tested. Which Potency did it give?
Its Potency is 0.894 µM (active).

How did the Potency turn out when `NC(=O)C(Cl)Cl` was run?
The Potency was “inactive”.

How did the Potency turn out when `Cc1cccc(Cc2cnc[nH]2)c1C` was run?
Its Potency is 2.19 µM (active).

`N#CSCc1ccccc1` was tested. Which Potency did it give?
The Potency was 71.3 µM (active).

`OCC(Br)CBr` (stereo unspecified) was tested. Which Potency did it give?
The Potency was “inactive”.

Which Potency does the source give for `N#CCCl` here?
Its Potency is 37.1 µM (active).

How did the Potency turn out when `C=CC(=C)C` was run?
Its Potency is “inactive”.

Which Potency does the source give for `CCn1cc[n+](C)c1` (tested in a mixture with another compound) here?
The Potency was “inactive”.

How did the Potency turn out when `CC(=O)[O][Pb]([c]1ccccc1)([c]1ccccc1)[c]1ccccc1` was run?
The Potency was 8.94 µM (active).

With `CCCCc1ccccc1` as the compound, how does the Potency read?
Its Potency is “inactive”.

Which Potency does the source give for `ClC1(Cl)C2(Cl)C3(Cl)C4(Cl)C(Cl)(Cl)C5(Cl)C3(Cl)C1(Cl)C5(Cl)C24Cl` (stereo unspecified) here?
Its Potency is “inactive”.

With `CC(C)=CCN1CC[C@@]2(C)c3cc(O)ccc3C[C@@H]1[C@@H]2C` as the compound, how does the Potency read?
Its Potency is 78.5 µM (active).

How did the Potency turn out when `CC(C)c1c(CN(C)C(C)Cc2ccccc2)n(C)n(-c2ccccc2)c1=O` (stereo unspecified) was run?
Its Potency is 6.92 µM (active).

Which Potency does the source give for `Cc1nn(-c2cc(NS(C)(=O)=O)c(Cl)cc2Cl)c(=O)n1C(F)F` here?
Its Potency is “inactive”.

Which Potency does the source give for `CCC[CH2][Sn]([CH2]CCC)([CH2]CCC)[CH2]CCC` here?
The Potency was 35.6 µM (active).

With `O=S1(=O)OCC2C(CO1)C1(Cl)C(Cl)=C(Cl)C2(Cl)C1(Cl)Cl` (stereo unspecified) as the compound, how does the Potency read?
The Potency was 1.59 µM (active).

How did the Potency turn out when `C[C@]12C/C(=C/O)C(=O)C[C@@H]1CC[C@@H]1[C@@H]2CC[C@@]2(C)[C@H]1CC[C@]2(C)O` was run?
Its Potency is “inactive”.

`[Cl][Hg][c]1ccccc1` was tested. Which Potency did it give?
Its Potency is 5.03 µM (active).

For `CCCCCON=O`, which Potency is on record?
Its Potency is “inactive”.

How did the Potency turn out when `ClC(Cl)C(Cl)(Cl)Cl` was run?
The Potency was “inactive”.

How did the Potency turn out when `COC(=O)/C=C(\C)OP(=O)(OC)OC` was run?
The Potency was 71 µM (active).

How did the Potency turn out when `CCCCC(CC)COC(=O)c1ccccc1C(=O)OCC(CC)CCCC` (stereo unspecified) was run?
The Potency was 14.2 µM (active).

`CC1(C)[C@H](/C=C2\CCSC2=O)[C@@H]1C(=O)OCc1coc(Cc2ccccc2)c1` was tested. Which Potency did it give?
The Potency was 2.24 µM (active).

Which Potency does the source give for `CCCCN(CCCC)C(=S)S` here?
Its Potency is “inactive”.

For `CCCN`, which Potency is on record?
The Potency was “inactive”.
